Several values for one entry are separate records, joined by “and”; a condition that tells them apart may be missing. Identical values can stand only once. Inconclusive results are not listed. Activity calls are given as the source filed them. Calls follow the shape of the dose curve; as a rule, active = well fitted cell-killing curve with a large enough effect; inconclusive = small, poorly fitted or top-dose-only effect; inactive = flat fitted curve, though single readings scatter.
Experiment: Quantitative highthroughput screen to assess conditional lethalithy of P12 Ichikawa cells grown in RPMI1640 with dialyzed fetal bovine serum (RPMI+ds) (AID 1963880); also: nearly all actives have a fitted effect of over 35% in size
Conditions: ATP luminescence, 48 h; Potency: P12-Ichikawa viability; series mostly up to 45.8 µM
How it was run: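 Each medium arm—HPLM with 10% dialyzed FBS, or RPMI1640 with 5 mM glucose and 10% untreated or dialyzed FBS—was screened against an 11-point, 3-fold compound titration for 48 h at 37 °C, with CellTiter-Glo luminescence as endpoint.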
Potency is read from the fitted curve at half-maximal effect.

Compound	Potency
C[C@H]1CCCC=CC2C[C@H](O)C[C@@H]2[C@H](O)C=CC(=O)O1 (stereo partly drawn)	0.0235 µM (active)
CCCN1CCO[C@@H]2c3cc(O)ccc3OC[C@@H]21	26.4 µM (active)
C[C@@H]1CC[C@@]2(OC1)O[C@H]1C[C@H]3[C@@H]4CC=C5C[C@@H](O[C@@H]6O[C@H](CO)[C@@H](O[C@@H]7O[C@@H](C)[C@H](O)[C@@H](O)[C@@H]7O)[C@H](O)[C@@H]6O[C@@H]6O[C@@H](C)[C@H](O)[C@@H](O)[C@@H]6O)CC[C@]5(C)[C@@H]4CC[C@]3(C)[C@@H]1[C@H]2C	23.5 µM (active)

Experiment: Cellular viability qHTS for adrenocortical cancer (ACC) cell line SW-13 (AID 1963989); also: nearly all actives have a fitted effect of over 65% in size;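 as to activity (max response): cells grown in serum-free medium with ITS supplement; % is scaled to controls: 0 for no effect and ±100 for the full control effect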
Conditions: SW-13 ACC cells viability, CellTiter-Glo, 48 h; activity (max response): stronger effect = lower value
How it was run: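 IC50 and maximal-response values come from four-parameter logistic fits of titration data. SW-13 cells in serum-free medium received compounds (up to 46 uM final) for 48 h before CellTiter-Glo luminescence.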

Compound	activity (max response)	Potency
CC(C)=CCOc1c2occc2cc2ccc(=O)oc12	-12.5% (inactive)	
O=C(CCCN1CCC(n2c(=O)[nH]c3ccccc32)CC1)c1ccc(F)cc1	-18.7% (inactive)	
C[C@]12CC[C@H]3[C@@H](CCC4=CC(=O)CC[C@@H]43)[C@@H]1CC[C@@H]2OC(=O)CCC1CCCCC1	-4.2% (inactive)	
Cc1sc2c(c1C)C(c1ccc(Cl)cc1)=NC(CC(N)=O)c1nnc(C)n1-2 (stereo not drawn)	-21.6% (inactive)	
O=C(CBr)Nc1ccc(Cl)cc1C(=O)c1ccccc1F	-3.92% (inactive)	
Clc1ccc(C(c2ccc(Cl)cc2)C(Cl)(Cl)Cl)cc1	4.08% (inactive)	
CC(CCc1ccccc1)NC(C)C(O)c1ccc(O)cc1 (stereo not drawn)	-14.3% (inactive)	
C/C(O)=C(\C#N)C(=O)Nc1cc(Br)ccc1Br	-6.51% (inactive)	
CN(C)CCc1c[nH]c2ccccc12	-12.4% (inactive)	
CCC(COC(=O)c1cc(OC)c(OC)c(OC)c1)(c1ccccc1)N(C)C (stereo not drawn)	-2.65% (inactive)	
CN1C[C@@H](NS(=O)(=O)N(C)C)C[C@@H]2c3cccc4c3c(cn4C)C[C@H]21	-2.7% (inactive)	
COc1cc([C@@H]2c3cc4c(cc3[C@@H](O)C3COC(=O)C32)OCO4)cc(OC)c1O (stereo partly drawn)		0.316 µM (active)
Oc1ccc([C@H]2CNCc3c2ccc(O)c3O)cc1O	-10.4% (inactive)	
Cc1ccccc1-n1c(Cn2cnc3c(N)ncnc32)nc2cccc(C)c2c1=O	9.58% (inactive)	
C[C@@H]1CC[C@H]2[C@@H](C)C(=O)O[C@@H]3O[C@@]4(C)CC[C@@H]1[C@]32OO4	-4.33% (inactive) and -19.2% (inactive)	
CN1CCc2cc(Cl)c(O)cc2[C@H]2c3ccccc3CC[C@@H]21	-19.8% (inactive)	
O=c1[nH]c2ccc(Cl)cc2c(N[C@@H]2CN3CCC2CC3)c1-c1nc2ccccc2[nH]1		3.55 µM (active)
CCN(CC)Cc1nccn1-c1ccc([N+](=O)[O-])cc1C(=O)c1ccccc1Cl	-3.26% (inactive)	

Compound	activity (max response)	Potency
O=C(O)C1=CCCN(CCOC(c2ccc(C(F)(F)F)cc2)c2ccc(C(F)(F)F)cc2)C1	-19.1% (inactive)	
O=C(Nc1ccccc1-c1ccc(Cl)cc1)c1cccnc1Cl	-12.7% (inactive)	
S=C(SSC(=S)N1CCCCC1)N1CCCCC1	-0.757% (inactive)	
O=S(=O)(O)C(F)(F)C(F)(F)C(F)(F)C(F)(F)F	12.3% (inactive)	
CC(=O)[O][Hg][c]1ccccc1		1.3 µM (active)
O=C1CN2CCOC2(c2ccccc2Cl)c2cc(Cl)ccc2N1 (stereo not drawn)	-4.14% (inactive)	
C[C@]12CC[C@H]3[C@@H](CCC4=CC(=O)CC[C@@H]43)[C@@H]1CC[C@@H]2OC(=O)CCc1ccccc1	-0.27% (inactive)	
COc1cc(CC#N)cc(OC)c1OC	12% (inactive)	
CC1(C)CC/C(=C/c2ccc(Cl)cc2)C1(O)Cn1cncn1 (stereo not drawn)	3.72% (inactive)	
COC(=O)[C@]12CCC(C)(C)C[C@H]1[C@H]1C(=O)C=C3[C@@]4(C)C=C(C#N)C(=O)C(C)(C)[C@@H]4CC[C@@]3(C)[C@]1(C)CC2		6.31 µM (active)
CCOP(=O)(NC(C)C)Oc1ccc(SC)c(C)c1 (stereo not drawn)	-12.8% (inactive)	
CN(C)CCc1c[nH]c2cccc(O)c12	3.4% (inactive)	
CC(CC(C#N)(c1ccccc1)c1ccccc1)N(C)C (stereo not drawn)	-32% (inactive)	
CCOC(=O)C1(c2ccccc2)CCN(CCc2ccc(N)cc2)CC1	-18.4% (inactive)	
c1cc2ccc3cccc4ccc(c1)c2c34	-9.29% (inactive)	
Cc1ncc2n1-c1ccc(Cl)cc1C(c1ccccc1F)=NC2	-18.8% (inactive)	
ClCCCN1CCN(c2cccc(Cl)c2)CC1	-6.01% (inactive)	
